# From PubChem BioAssay (EPA / NIEHS)
# Some compounds were tested as several samples or in several runs, with calls that do not always agree. Active and inactive are the calls of the source. The calls were made as follows: active = hit-call score of the fitted dose curve at least 0.9, where 1 is the maximum; inactive = score below 0.9.
# Experiment: ATG_AP_1_CIS: Attagene CIS-FACTORIAL HepG2 Assay for human Activator Protein 1 (AP-1) (AID 2282931)
# Details: HepG2 Attagene cis-factorial AP-1 reporter mRNA; actives raise or lower the signal
# Procedure: ATG_CIS is a cell-based, multiplexed-readout assay that uses HepG2, a human liver cell line, with measurements taken at 24 hours after chemical dosing in a 24-well plate.ATG_AP_1_CIS is one of 52 assay component(s) measured or calculated from the ATG_CIS assay. It is designed to make measurements of mRNA induction, a form of inducible reporter, as detected with fluorescence intensity signals by Reverse transcription polymerase chain reaction (RT-PCR) and Capillary electrophoresis technology.Data from the assay component ATG_AP_1_CIS was analyzed into 1 assay endpoint. This assay endpoint, ATG_AP_1_CIS, was analyzed with bidirectional fitting relative to DMSO as the negative control and baseline of activity. Using a type of inducible reporter, measures of mRNA for gain or loss-of-signal activity can be used to understand the reporter gene at the transcription factor-level as they relate to the gene FOS and JUN. Furthermore, this assay endpoint can be referred to as a primary readout, because this assay has produced multiple assay endpoints where this one serves a reporter gene function. To generalize the intended target to other relatable targets, this assay endpoint is annotated to the dna binding intended target family, where the subfamily is basic leucine zipper.
# Human liver HepG2 cells are transiently transfected with multiple reporter transcription units (MRTUs) in 6-well plates using FuGene 6 reagent (Roche; 3 ml FuGene/1 mg DNA). The MRTU constructs are regulated by a cis-regulating element (promoter). […] A major difference between the CIS and TRANS system is that in CIS activities of endogenous TFs are measured, whereas the TRANS assay evaluates changes in activities of exogenous, chimeric NR-Gal4 proteins. […] At the end of 24 hour incubation, total RNA was isolated using TriZol reagent (Invitrogen). The isolated RNA is then reverse-transcribed using oligo(dT) primer and Mo-MLV reverse transcriptase (Invitrogen) with DNAse I (Ambion) treatment for 30 min. The one-tenth of the produced cDNA was amplified by PCR using Taq DNA polymerase (Invitrogen) and two reporter sequence-specific primers. The PCR products were fluorescently labeled by primer extension with 6-arboxyfluorescein (6-FAM) 5'-labeled reporter sequence-specific primer (2 min at 95 C, 20 s at 68 C and 10 min at 72 C) and these products were digested with 5U of HpaI (New England Biolabs) for 2h at 37 C. The fragments were purified using Qiaquick PCR columns (Qiagen), analyzed on an ABI 3130xL genetic analyzer (Applied Biosystems) with peak positions identified by using a set of X-rhodamine (ROX)-labeled MapMarker1000 molecular weight standards (BioVentures). The raw capillary electrophoresis data was processed using Attagraph software (Attagene).
SMILES,AC50,outcome
CN(C)CCCN1c2ccccc2Sc2ccc(Cl)cc21,18.2 µM (active),–
O=C1OC(c2ccc(O)cc2)(c2ccc(O)cc2)c2ccccc21,169 µM (active),–
C#CC(O)C(CC)CCCC (stereo not given),100 µM (active),–
CC(C)OC(=O)C(C)(C)Oc1ccc(C(=O)c2ccc(Cl)cc2)cc1,74.4 µM (active),–
CO[C@@H]1COCC[C@@H]1N[C@@H]1CC[C@@](C(=O)N2CCc3ncc(C(F)(F)F)cc3C2)(C(C)C)C1,–,inactive
CCCCOC(=O)CCCCC(=O)OCCCC,–,inactive
O=C(O)c1cccnc1,–,inactive
CCCCCCCCCCCCCCOS(=O)(=O)O,–,inactive
O=[Si]=O,–,inactive
CCCCCCCC(=O)OC,–,inactive
CCCCC(CC)COC(=O)CCCCCCCC(=O)OCC(CC)CCCC (stereo not given),–,inactive
Cc1cc(SC2=C(O)C[C@@](CCc3ccc(N)cc3)(C(C)C)OC2=O)c(C(C)(C)C)cc1CO,–,inactive
O=C1c2c(O)cccc2Cc2cccc(O)c21,–,inactive
CC(C)COC(=O)CCCCC(=O)OCC(C)C,–,inactive
CC(=O)O[C@]1(C(C)=O)CC[C@H]2[C@@H]3C=C(Cl)C4=CC(=O)[C@@H]5C[C@@H]5[C@]4(C)[C@H]3CC[C@@]21C,71.5 µM (active) [middle of 4 runs],inactive
CCCCCCC(C=O)=Cc1ccccc1,60 µM (active),inactive
S=c1[nH]c2ccccc2s1,19.8 µM (active),–
COC(=O)[C@H]1[C@H]2C[C@@H]3c4[nH]c5cc(OC)ccc5c4CCN3C[C@H]2C[C@@H](OC(=O)c2cc(OC)c(OC)c(OC)c2)[C@@H]1OC,25.5 µM (active),–
O=C(N[C@@H](c1ccccc1)[C@@H]1CCCCN1)c1cccc(C(F)(F)F)c1Cl,9.01 µM (active),–

SMILES,AC50,outcome
CC(C)(C)c1ccccc1,–,inactive
C=CCCCCCCCCCCCC,–,inactive
Oc1ccc(O)cc1,48.3 µM (active),–
C/C=C/c1ccc(OC)cc1,–,inactive
CC(=O)[C@@]1(O)CC[C@H]2[C@@H]3CCC4=CC(=O)CC[C@]4(C)[C@H]3CC[C@@]21C,–,inactive
Cc1ccc(C(C)(C)C)c(O)c1,–,inactive
CCCC[C@H]1CN(CC2CCOCC2)C(=O)OC12CCN(C1(C)CCN(C(=O)c3c(C)ncnc3C)CC1)CC2,–,inactive
CCCCCCCCCCCCCCCCO,–,inactive
CN(C)CCCN(C)CCCN(C)C,–,inactive
CC(=O)OCC(COC(C)=O)OC(C)=O,–,inactive
Nc1nc(Cl)nc2c1ncn2[C@H]1C[C@H](O)[C@@H](CO)O1,–,inactive
CC(=O)CC(c1ccccc1)c1c(O)c2ccccc2oc1=O (stereo not given),–,inactive
NC1CCCCC1,–,inactive
CCCCc1nc2cccnc2n1Cc1ccc(-c2ccccc2-c2nnn[nH]2)cc1,–,inactive
Cc1ccc(-c2cc(C(F)(F)F)nn2-c2ccc(S(N)(=O)=O)cc2)cc1,–,inactive
O=Cc1ccccc1C=O,–,inactive
CN(C)C(=O)NC1(c2ccccc2)CCN(CC[C@@]2(c3ccc(F)c(F)c3)CN(C(=O)c3ccccc3)CCO2)CC1,100 µM (active),–
CC(C)NCC(O)c1ccc(O)c(O)c1 (stereo not given),–,inactive
O=C(Oc1ccccc1)c1cccc(C(=O)Oc2ccccc2)c1,–,inactive
